# An excerpt weighted towards active compounds, which were near 4.7% of everything screened.
# D1 potentiator: potentiators of human D1 dopamine receptor | HEK293 TREx D1 cells, calcium flux, dopamine EC20 potentiation | potentiation, % at 10 µM | hit rate 0.036% among 360,000 | AID 504651; in the data active = potentiation above about 30%; also: 0% is about no effect
# TRHR enhancer: allosteric enhancers of human TRH receptor; TRHR cells, fluo-8 calcium fluorescence, EC20 TRH enhancement; AID 493056; P34981; hit rate 0.66% among 360,000; enhancement, % at 2 µM; in the data active = enhancement above about 30%; also: 0% is about no effect
# Target sequence (P34981 whole entry, looked up): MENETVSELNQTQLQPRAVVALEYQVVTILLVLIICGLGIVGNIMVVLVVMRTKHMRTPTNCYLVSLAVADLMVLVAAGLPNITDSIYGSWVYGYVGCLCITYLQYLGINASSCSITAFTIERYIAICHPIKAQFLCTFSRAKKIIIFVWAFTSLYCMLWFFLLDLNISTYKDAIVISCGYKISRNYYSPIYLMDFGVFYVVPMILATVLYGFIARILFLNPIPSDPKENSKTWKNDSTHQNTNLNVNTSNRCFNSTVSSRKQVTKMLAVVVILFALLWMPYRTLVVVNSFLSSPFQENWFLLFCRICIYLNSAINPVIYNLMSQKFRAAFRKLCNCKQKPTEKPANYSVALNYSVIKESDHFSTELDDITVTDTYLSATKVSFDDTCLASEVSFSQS
#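 TRHR-expressing cells loaded with fluo-8 calcium dye were read kinetically (ex 480/em 530) during compound addition, then stimulated with an EC20 of TRH (10 nM final). Enhancement of the Gq-mediated intracellular calcium response was scored.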
# D1 antagonist: blocks dopamine activation of the human D1 receptor; AID 504652; P21728; activity change, negative = inhibition, % at 10 µM; hit rate 3.2% among 360,000; HEK293 TREx D1 cells, calcium flux, dopamine EC80; active compounds read low; in the data active = activity change below about -30%; also: % is scaled to controls: 0 for no effect and ±100 for the full control effect
#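 Kinetic fluorescence of a calcium dye serves as the read-out. D1-expressing Hek293 Trex cells, induced overnight at 30 C, are exposed to compound for 180 s before an EC80 dopamine addition, then read 180 s further.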
# D1 agonist: human D1 receptor agonism; HEK293 T-REx D1 cells, calcium flux, agonist mode; activation, % at 2 µM; hit rate 1% among 360,000; AID 504660; also: 0% is about no effect
#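 Agonism was scored from calcium flux recorded over 180 s (1 read/s) after pintool compound addition, following a 10-cycle baseline. Cells were inducible force-coupled HEK293 TREx D1, plated overnight at 30 C and loaded with no-wash calcium dye.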
# TRHR ag: activates the human TRH receptor; activation, % at 2 µM; hit rate 0.18% among 360,000; TRHR cells, calcium flux fluo-8, FDSS agonist mode; P34981; also: 0% is about no effect
#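 TRHR-expressing cells, plated overnight in medium with 10% serum, were loaded with fluo-8 calcium dye at room temperature. After a 10 s baseline, library compound was pin-added and calcium release was recorded kinetically (ex 480/em 530) as agonist response.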
# Numbers without * were called inactive; · = not tested or not shown. Rule as the data show it, unless noted: active = activation above about 30%; inactive = the rest.
SMILES,D1 potentiator,TRHR enhancer,D1 antagonist,D1 agonist,TRHR ag
O=c1[nH]c2ccc(S(=O)(=O)N3CCN(S(=O)(=O)c4c(F)cccc4F)CC3)cc2[nH]c1=O,-7,-6,5,2,0
O=C1NC(=S)N(C(=O)c2ccc(F)cc2)/C1=C/c1ccccc1,-2,9,-8,80*,20
O=C(NC1CCCC1)C(c1cccnc1)N(C(=O)c1ccco1)c1ccc(F)cc1 (stereo not given),-4,1,-11,-1,0
CCCCCc1ccc(OCCOCCn2c[n+](C)c3ccccc32)c(CCCCC)c1,-10,12,16,129*,-1
Cc1ccc(C)c(-c2[nH]c3c(c2-c2c(-n4cccc4)n(C)c(=O)[nH]c2=O)c(=O)[nH]c(=O)n3C)c1,0,1,-12,-1,1
O=C(NCCS(=O)(=O)N1CCN(c2ccc(F)cc2)CC1)c1cccc(C(F)(F)F)c1,-3,7,-29,2,0
O=C(NCc1ccc(F)cc1)C1CCN(C(=O)c2ccc(-n3ccc4ccccc43)s2)CC1,-5,-2,-31*,3,0
CCNc1oc(/C=C/c2ccc(OCC)cc2)nc1C#N,-4,-2,-22,0,0
Cc1onc(-c2ccccc2Cl)c1C(=O)Nc1ccc(N2CCOCC2)cc1,-6,1,-46*,1,1
CC(C)Nc1nc(NC(C)C)nc(OCCOC(=O)c2ccccc2)n1,0,-2,-5,-1,-1
Cc1cccc(Cn2c(=O)n(-c3ccc(Cl)c(Cl)c3)c(=O)c3c(C)c(C)sc32)c1,0,15,-2,0,0
COc1ccc(C(C(=O)NCC2CCCO2)N(C(=O)Cn2nnc3ccccc32)c2ccc(NC(C)=O)cc2)c(OC)c1 (stereo not given),-7,0,-67*,18,1
COc1ccc(Cc2nnc(NC(=O)CSc3ccc(Cl)cc3)s2)cc1OC,2,29,64,98*,3
CCOC(=O)c1[nH]c(C)c(/C=N/O)c1C,-12,2,-56*,1,-1
Cn1c(/C(C#N)=C(\O)c2cccc(F)c2)nc2ccccc21,-6,-4,-7,0,-1
O=C(N/N=C\c1ccc(-c2ccccc2[N+](=O)[O-])o1)C1COc2ccccc2O1 (stereo not given),-6,2,-36*,1,0
O=C1Nc2ccc(S(=O)(=O)NCCCO)c3cccc1c23,9,0,3,4,2
CC(C)OC(=O)c1ccccc1C(=O)c1ccc(N)c([N+](=O)[O-])c1,-5,-4,-34*,-1,0
CC(C)(C)NC(=O)CN(C(=O)CCN1CCCc2ccccc21)C(C)(C)C,-1,0,4,1,0
CCC(CC)c1nn2c(=O)cc(COc3ccc(NC(=O)c4ccccc4Cl)cc3)nc2s1,-2,14,-3,2,0
COc1ccc(NC(=O)C2CCCN(S(=O)(=O)c3ccccc3)C2)c(OC)c1 (stereo not given),-8,33*,9,2,-1
O=C(COc1ccccc1)Nc1cccc(-c2ccc(N3CCOCC3)nn2)c1,2,4,-73*,1,0
CN(Cc1cccs1)C(=O)/C=C/c1ccccc1[N+](=O)[O-],-8,13,-41*,10,0
COc1ccc(N(Cc2cccs2)C(=O)c2ccc(OCC(C)C)cc2)cc1,3,19,3,34*,0
Cc1ccc(-n2ncc(C(=O)Nc3ccc4c(c3)OCCO4)c2C2CCN(C(=O)OC(C)(C)C)CC2)cc1,-5,31*,-12,1,2
SMILES,D1 potentiator,TRHR enhancer,D1 antagonist,D1 agonist,TRHR ag
CC(=O)Nc1ccc2nc(CN3CCN(Cc4ccc(F)cc4)C(CCO)C3)ccc2c1 (stereo not given),3,36*,-4,3,0
Cc1ccc(-n2nc(C)c3c(C(=O)NCc4ccc(F)cc4)cc(C)nc32)cc1,-1,-3,7,4,1
Cc1cccc(C)c1NC(=O)CN1CCN(CCCC(c2ccc(F)cc2)c2ccc(F)cc2)CC1,-6,0,-53*,8,1
CCN(CC)S(=O)(=O)c1ccc2c(c1)N(CC(=O)Nc1ccc(Cl)cc1)C(=O)C1CCCN21 (stereo not given),-5,-1,5,0,1
O=C(O)CCC(=O)N1CCN(c2nc(-c3ccccc3Cl)c3cc(Br)ccc3n2)CC1,2,9,-5,66*,0
Cc1nc2ccccn2c1-c1csc(Nc2cccc(O)c2)n1,2,-2,-4,0,0
O=C(CN1C(=O)COc2ccc(S(=O)(=O)N3CCOCC3)cc21)Nc1ccc(F)c(Cl)c1,-6,5,1,2,-1
CCOCc1c(C(=O)OCC(=O)Nc2ccccc2C(N)=O)oc2ccccc12,-9,0,-13,2,0
O=C(Nc1ccc(Cl)c(Cl)c1)c1ccc(Cn2cc(Cl)cn2)cc1,-6,3,-7,34*,0
O=C(CSc1ccc(-c2ccccn2)nn1)N1CCCc2ccccc21,-1,-2,12,2,0
Cc1ccc(-c2csc3nnc(SCC(=O)N4CCN(Cc5ccccc5)CC4)n23)cc1,-3,0,15,1,0
CCCSCCCNC(=O)CN1C(=O)COc2ccc(S(=O)(=O)N3CCCCCC3)cc21,-5,25,-20,4,1
Cc1ccc(NC(=O)C2CCCN(S(=O)(=O)c3ccc4c(c3)oc(=O)n4C)C2)cc1Cl (stereo not given),-2,4,-31*,2,0
COc1ccc(S(=O)(=O)Nc2cc3c4c(c2)CCN4C(=O)CC3)cc1,-5,1,-15,4,0
Cn1/c(=N/N=C/c2ccc([N+](=O)[O-])cc2)sc2ccccc21,3,-2,3,30*,-1
CN(C)c1ccc(NC(=O)c2ccc3nsnc3c2)cc1,-7,6,6,1,-1
O=C(c1ccc(Br)o1)N1CCN(Cc2ccc3c(c2)OCO3)CC1,3,4,1,1,0
CCN1CCN(c2ccc(NC(=O)c3cccc(OCc4ccccc4)c3)cc2)CC1,-2,5,-1,39*,-1
CN(c1ccc(F)cc1)S(=O)(=O)c1ccc(Cl)c(C(=O)Nc2ccncc2)c1,-3,-3,-48*,8,0
COc1ccc([N+](=O)[O-])cc1NC(=O)CS(=O)(=O)c1ccc(C)cc1,0,-3,11,3,-1
Cc1ccc(S(=O)(=O)Nc2ccc(S(=O)(=O)Nc3nccs3)cc2)c([N+](=O)[O-])c1,-2,58*,15,-1,0
Cc1cc(F)ccc1S(=O)(=O)Nc1ccc2oc3c(c2c1)CC(C)CC3 (stereo not given),-7,17,0,37*,0
CCCCc1cc(=O)oc2cc(C)cc(OCC(=O)N3CCC(C(=O)O)CC3)c12,23,-4,-4,1,0
O=C(c1ccccc1)c1ccc(Sc2ccc([N+](=O)[O-])cc2)cc1,-2,-1,-31*,16,-1

# High-throughput results (PubChem)
